TDP1 cell noCPT: qHTS for Inhibitors of human tyrosyl-DNA phosphodiesterase 1 (TDP1): qHTS in cells in absence of CPT | 15% of 420,000 active | DT40 Tdp1-/- hTDP1 cells, no CPT, ATP luminescence, 48 h | Potency, µM (top dose mostly 46.2 µM), for inactives: at the highest dose activity change, negative = growth inhibition, hits mostly inhibitors | AID 686978, 2013; note: nearly all actives have a fitted effect of over 55% in size
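Stably hTDP1-transfected Tdp1-null chicken DT40 cells were treated with library compounds minus camptothecin and grown for at least 48 hr at 37 °C, after which cellular ATP was quantified by luminescence.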
TDP1 cell CPT: DT40-hTDP1 cell growth loss with CPT; Potency, µM (doses to about 46.2 µM), for inactives: at the top dose activity change, negative = growth inhibition, most hits filed as inhibitors; 12% of 420,000 active; chicken DT40 Tdp1-/-;hTDP1 cells + 20 nM CPT, ATP luminescence, 48 h; note: nearly all actives have a fitted effect of over 55% in size
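Cell growth measured by CellTiter-Glo luminescence after a minimum 48 h, 37 C compound exposure with 20 nM CPT in Tdp1-knockout DT40 cells stably expressing hTDP1, seeded 400/well; qHTS titration format.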
HT1080NT lethal: kills 2HG-producing HT-1080-NT fibrosarcoma cells; HT-1080-NT fibrosarcoma viability, CellTiter-Glo ATP luminescence, 48 h; Potency, µM (top dose mostly 46.1 µM), for inactives: at the highest dose activity, negative = less viability, usual class: cytotoxic; 1.6% of 360,000 active; AID 686970;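 note: NT is the 2HG producing partner of a matched IDH1 knockdown line; 0% = DMSO-treated cells and -100% = media-only wells without cells; nearly all actives have a fitted effect of over 55% in size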
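Viability by CellTiter-Glo luminescence after 48 h compound exposure at 37C of HT-1080-NT cells (750/well, RPMI, 5% FBS). % activity scaled between DMSO wells and medium-only wells, then curve-fitted and categorized by curve class.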
KB-V1 cytotox: kills drug-selected multidrug resistant KB-V1 cells; KB-V1 MDR cells viability, CellTiter-Glo, 72 h; Potency, µM (titrated, usually from 46.1 µM), actives largely listed as cytotoxic; 3.4% of 400,000 active; note: nearly all actives have a fitted effect of over 60% in size
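Cytotoxicity toward P-gp-expressing KB-V1 cells was determined as loss of CellTiter-Glo luminescence after 72 h at 37 degrees C. Compounds were tested in quantitative HTS format across a concentration range, with curves fitted to normalized data.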
HT1080 IDH1KD tx: toxicity to HT-1080 IDH1 knockdown cells (counter line); HT-1080 IDH1 knockdown viability, ATP luminescence, 48 h; 2% of 360,000 active; Potency, µM (titrated, usually from 46.1 µM), without a hit: at the top dose activity, negative = toxicity, actives largely listed as cytotoxic; AID 686971;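 note: 0% = DMSO wells and -100% = cell-free medium wells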
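Luminescent ATP read-out (CellTiter-Glo, 10 min at room temperature) after 48 h compound exposure at 37 °C gave viability of IDH1-knockdown HT-1080 cells. Activity was normalised to DMSO and cell-free wells, then fitted as concentration-response curves.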
KB-3-1 cytotox: KB-3-1 parental cell cytotoxicity | KB-3-1 viability, CellTiter-Glo ATP luminescence, 72 h | Potency, µM (doses to about 46.1 µM), usual class: cytotoxic | 1.4% of 400,000 active; note: nearly all actives have a fitted effect of over 60% in size
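Multi-concentration cytotoxicity screen in KB-3-1 cells grown in DMEM lacking phenol red with 10% FBS. After 72 h at 37 °C with compound, ATP-dependent luminescence was recorded.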
* = called active by the depositor; i = inactive; ? = inconclusive; nt = no result given; [ ] = another dose, or the depositor's remark. The list is not random: actives were taken first. Their share in the collection is about 19%. Calls come from the whole dose curve; as a rule, active = well fitted curve in the direction sought with a large enough effect; inconclusive = small, poorly fitted or top-dose-only effect, or another doubt; inactive = no such curve, though single readings can be large; an effect the other way counts as inactive or inconclusive. Unless noted, % is set by controls: 0 for no effect and ±100 for the full control effect; potency is the fitted concentration of half-maximal effect.

SMILES	TDP1 cell noCPT	TDP1 cell CPT	HT1080NT lethal	KB-V1 cytotox	HT1080 IDH1KD tx	KB-3-1 cytotox
Cc1nc(-c2ccc(Cl)cc2)sc1CCNC(=O)c1ccco1	18.4µM*	20.6µM*	nt	i	nt	i
COc1ccccc1CNC(=O)CN1C(=O)N(C)C2(CCCCC2)C1=O	-16.4%	-7.5%	2.1%	i	3.5%	i
Cc1ccc(NC(=O)CSc2ccccc2)cc1S(=O)(=O)N1CCOCC1	?	?	10.5%	i	-0.4%	i
CC1=CN(S(=O)(=O)c2ccc(C)cc2)C[C@@H]2[C@H]3CC[C@H](C3)[C@H]12	?	?	-2.3%	i	-5.0%	i
COc1cccc(C(=O)N2CCC(n3nccc3NC(=O)CCOc3ccccc3)CC2)c1	?	-28.2%	0.3%	i	1.0%	i
COC(=O)c1ccc2nc(C)cc(Nc3ccccc3C)c2c1	?	?	-16.3%	i	-5.4%	i
O=C(CCc1nnc2n(Cc3ccccc3Cl)c(=O)c3ccccc3n12)Nc1ccc(F)cc1	5.17µM*	5.8µM*	nt	nt	nt	nt
Cc1ccccc1-c1nn(-c2ccc(F)cc2F)cc1CNC1CC1	?	2.1%	1.9%	i	-1.7%	i
CC(=O)Nc1cccc(-c2csc(Nc3ccc(C)cn3)n2)c1	?	-28.5%	?	i	?	i
Cc1ccc(C(=O)N/N=C/c2ccc(-c3cccc(C(F)(F)F)c3)o2)cn1	2.59µM*	2.91µM*	?	8.2µM*	2.06µM*	6.51µM*
Cn1c(=O)[nH]c(=O)c2c1nc(N1CCCC1)n2CCCSc1nc2ccccc2o1	?	23.1µM*	-24.2%	i	-4.5%	i
O=C(O)C1CCN(C(=O)CSc2nc3ccccc3s2)CC1	?	?	8.6%	i	-1.9%	i
CC(C)(C)C(=O)N1CCN(c2ccc([N+](=O)[O-])cc2-n2cccc2)CC1	20.6µM*	?	-28.3%	i	-11.2%	i
S=c1nc2ccccc2c2nc(-c3ccccc3Cl)[nH]n12	3.66µM*	3.26µM*	-10.3%	i	1.0%	i
O=C(NNc1cccc(Cl)n1)c1ccccc1CC[N+](=O)[O-]	?	10.3µM*	-10.4%	i	-12.2%	i
Cc1c(Nc2nc(-c3ccc(Cl)cc3)cs2)c(=O)n(-c2ccccc2)n1C	10.3µM*	?	-7.0%	7.31µM*	-16.5%	?
CN(C)c1ccnc2sc(C(=O)NCc3ccccc3)c(N)c12	?	16.4µM*	?	i	2.3%[9.24 µM]	i
COc1ccc2c(c1)C=C(CN1CCC(CO)(CCc3ccccc3)CC1)CO2	?	?	-7.6%	?	-17.6%	i
CCn1c(SC(C)C(=O)NC2CCCC2)nc2cc(S(N)(=O)=O)ccc21 (stereo unspecified)	3.1%	-0.5%	-1.0%	i	0.1%	i
Cc1cc(CNC(=O)CCN2Cc3cc(Cl)ccc3OC(C)C2)nn1C (stereo unspecified)	-9.7%	-121.3%[9.04 µM]	nt	nt	nt	nt
COc1ccc(C(CNC(=O)C2CC(=O)N(Cc3ccccc3)C2)N2CCOCC2)cc1 (stereo unspecified)	-1.0%	9.6%	9.0%	i	-2.1%	i
CCC(C(=O)NC1CCCC1)n1c(C2CCCC2)nc2ccccc21 (stereo unspecified)	?	-25.0%	12.1%	?	5.4%	i
O=C(C[C@@H]1C/C=C\C[C@H](Cc2ccc(F)cc2)C(=O)OC[C@@H]2CCCN2C1=O)N[C@H](CO)Cc1ccccc1	16.4µM*	18.4µM*	-3.3%	i	-3.5%	i

Screens from PubChem BioAssay.
